Consider six compounds from PubChem BioAssay.

The nature of experiment [1]: A549 cell viability effects, profiling panel, calcein-AM fluorescence, 48 h, basal (AID 1162). Further: test concentration not given here. As to conditions: higher = more signal.
Experiment [2] can be described thus: adipocyte viability effects, profiling panel, cell-based, 3T3-L1 adipocytes, calcein-AM fluorescence, 48 h, basal (AID 1163). Further: test concentration not given here. The conditions noted are these: 3T3-L1 adipocytes viability, higher = more signal.
A short description of experiment [3]: HepG2 cell viability effects, profiling panel, calcein-AM fluorescence, 48 h, basal (AID 1164). Further: test concentration not given here. As to conditions: higher = more signal.
Experiment [4] is described as follows: MM1S cell viability effects, profiling panel, calcein-AM fluorescence, 48 h, basal (AID 1165).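 Further: viability of MM1S multiple myeloma cells under basal unstimulated conditions; test concentration not given here.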 The conditions noted are these: higher = more signal.
A short description of experiment [5]: basal RPMI8226 viability, no added stimulus, profiling panel, cell-based, calcein-AM fluorescence, 48 h, PK04 Diversity Set (AID 1166).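 Further: cells grown under basal conditions without added stimulus; test concentration not given here.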 The conditions noted are these: RPMI8226 myeloma viability, higher = more signal.
The nature of experiment [6]: basal HepG2 mitochondrial membrane potential changes, profiling panel, cell-based, JC-1 fluorescence, 24 h, 100 nL compound (AID 1167). Further: test concentration not given here. As to conditions: higher = more signal.
The nature of experiment [7]: basal 3T3-L1 adipocyte mitochondrial potential changes, profiling panel, cell-based, JC-1 fluorescence, 3T3-L1 adipocytes, 24 h, 100 nL compound (AID 1168). Further: test concentration not given here. The conditions noted are these: JC-1 mitochondrial fluorescence, higher = more signal, called active from +8 up or from −8 down.
Experiment [8] is described as follows: basal RPMI8226 mitochondrial membrane potential changes, profiling panel, cell-based, JC-1 fluorescence, 24 h, 100 nL compound (AID 1169). Further: test concentration not given here. The conditions noted are these: RPMI8226 myeloma, JC-1 mitochondrial potential fluorescence, higher = more signal.
The nature of experiment [9]: basal MM1S mitochondrial membrane potential changes, profiling panel, cell-based, JC-1 fluorescence, 24 h, 100 nL compound (AID 1170). Further: test concentration not given here. The conditions noted are these: higher = more signal.
The nature of experiment [10]: A549 lung cancer cell viability effects, profiling panel, resazurin fluorescence, 24 h, PK04 Diversity Set (AID 1171). Further: test concentration not given here. The conditions noted are these: higher = more signal, called active from +8 up or from −8 down. In general terms: The colour change of resazurin is a common sign of viable cells or microbes.
A short description of experiment [11]: HepG2 liver cancer cell viability effects, profiling panel, resazurin fluorescence, 24 h, PK04 Diversity Set (AID 1172). Further: test concentration not given here. As to conditions: higher = more signal.
Experiment [12] can be described thus: basal S. cerevisiae growth modulation, no modifier, primary screen, OD600, strain BY4716, 24 h, basal condition (AID 1173). As to conditions: OD600, 24 h, higher = more signal, called active from +8 up or from −8 down.
Experiment [13] in a line: MM1S myeloma cell viability, profiling panel, resazurin fluorescence, basal, 24 h, PK04 Diversity Set (AID 1174). Further: test concentration not given here. The conditions noted are these: higher = more signal, called active from +8 up or from −8 down.
Experiment [14] deals with Dihydroorotate dehydrogenase (quinone), mitochondrial (Plasmodium falciparum (isolate 3D7)) (UniProt Q08210). Put plainly: PfDHODH enzyme inhibitors, primary screen, biochemical, C-terminal His tag, absorbance 600 nm (AID 1175).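 Further: recombinant parasite enzyme with a five histidine tag at its C terminus; test concentration not given here.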 The conditions noted are these: DCIP absorbance 600 nm, higher = more signal, called active from +8 up or from −8 down.
Chain of Dihydroorotate dehydrogenase (quinone), mitochondrial (Plasmodium falciparum (isolate 3D7)) (Q08210 whole entry, looked up): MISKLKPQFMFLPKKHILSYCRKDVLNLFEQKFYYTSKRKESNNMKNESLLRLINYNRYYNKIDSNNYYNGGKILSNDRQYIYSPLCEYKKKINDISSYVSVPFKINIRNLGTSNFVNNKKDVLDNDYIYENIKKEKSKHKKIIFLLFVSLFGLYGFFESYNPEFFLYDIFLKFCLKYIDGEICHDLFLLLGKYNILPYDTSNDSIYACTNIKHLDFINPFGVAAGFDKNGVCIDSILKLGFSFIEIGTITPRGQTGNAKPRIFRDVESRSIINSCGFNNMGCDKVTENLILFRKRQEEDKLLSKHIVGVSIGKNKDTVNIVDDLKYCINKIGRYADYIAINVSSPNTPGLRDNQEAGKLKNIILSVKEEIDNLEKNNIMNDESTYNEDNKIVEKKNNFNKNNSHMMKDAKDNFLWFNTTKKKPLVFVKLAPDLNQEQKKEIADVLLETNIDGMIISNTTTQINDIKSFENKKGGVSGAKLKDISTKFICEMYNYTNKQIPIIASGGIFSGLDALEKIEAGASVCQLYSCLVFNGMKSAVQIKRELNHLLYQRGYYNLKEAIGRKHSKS
Experiment [15] can be described thus: P. aeruginosa biofilm formation inhibitors, primary screen, strain PAO1, LB-PBS medium, absorbance 600 nm (AID 1176). Further: test concentration not given here. As to conditions: P. aeruginosa PAO1 growth/biofilm, A600, 12 h; higher = more signal.
A short description of experiment [16]: S. cerevisiae RM11-1a growth modifiers, primary screen, strain RM11-1a, OD600, basal, 24 h (AID 1177).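 Further: cultures grown under basal conditions with no added stressor; test concentration not given here.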 As to conditions: OD600, 24 h, higher = more signal, called active from +8 up or from −8 down.
The nature of experiment [17]: E. coli acrAB mutant growth effects, primary screen, E. coli filamentation inducers, strain DRC39, OD650, 24 h (AID 1178).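 Further: growth measured as culture turbidity by optical density at 650 nm; test concentration not given here.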 As to conditions: higher = more signal, called active from +8 up or from −8 down.
Experiment [18] in a line: E. coli acrAB mutant growth effects, primary screen, E. coli filamentation inducers, strain DRC39, OD650, 48 h (AID 1179).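 Further: screen aims at cell division blockers that make cells filament.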 As to conditions: E. coli DRC39 delta-acrAB growth, higher = more signal, called active from +8 up or from −8 down.
Experiment [19] is described as follows: RPMI8226 myeloma cell viability, profiling panel, resazurin fluorescence, basal, 24 h, PK04 Diversity Set (AID 1180).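 Further: RPMI8826 multiple myeloma cell line at 5000 cells per well; test concentration not given here.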 The conditions noted are these: higher = more signal.
The target of experiment [20] is E3 ubiquitin-protein ligase XIAP (Homo sapiens) (UniProt P98170). Put plainly: XIAP binders, primary screen, biophysical, small-molecule microarray, fluorescence 635 nm (AID 1181).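 Further: score merges 667 nm emission and signal to noise over triplicate slides.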 The conditions noted are these: small-molecule microarray binding, higher = more signal.
Chain of E3 ubiquitin-protein ligase XIAP (Homo sapiens) (P98170 whole entry, looked up): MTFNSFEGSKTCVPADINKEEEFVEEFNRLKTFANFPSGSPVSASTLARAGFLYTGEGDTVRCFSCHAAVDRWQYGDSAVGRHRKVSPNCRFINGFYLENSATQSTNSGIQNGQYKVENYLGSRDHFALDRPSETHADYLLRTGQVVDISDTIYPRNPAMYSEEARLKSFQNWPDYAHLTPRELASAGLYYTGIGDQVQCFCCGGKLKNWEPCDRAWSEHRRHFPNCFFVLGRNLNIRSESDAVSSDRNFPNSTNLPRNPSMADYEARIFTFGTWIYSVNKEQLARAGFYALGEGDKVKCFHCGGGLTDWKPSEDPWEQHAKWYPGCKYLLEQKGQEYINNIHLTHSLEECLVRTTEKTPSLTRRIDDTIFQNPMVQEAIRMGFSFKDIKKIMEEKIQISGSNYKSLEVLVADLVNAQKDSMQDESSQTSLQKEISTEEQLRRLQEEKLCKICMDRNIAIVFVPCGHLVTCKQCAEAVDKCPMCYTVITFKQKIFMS

Where “and” joins values, the source holds several entries; their conditions need not be identical. Equal values may be shown once. Calls of active or inactive are those of the source. Unless noted, how the calls were made is not given here.

For `COCn1c2ccccc2c2nnc(C(C)=O)nc21`, the z-score in experiment [1] was -0.337 and -0.197; in [2], 0.745 and 0.622; in [3] it was -0.786 and -0.47; in experiment [4] it was -0.32 and -0.151; in experiment [5], -2.16 and -1.74; in experiment [6] it was -2.92 and -0.761. Further, the z-score was 0.0492 (inactive) and 0.883 (inactive) in [7]; -0.79 and -0.473 in experiment [8]; -0.189 and -0.639 in experiment [9]; -0.181 (inactive) and -0.856 (inactive) in experiment [10]; -0.159 and -0.565 in [11]; -1.93 (inactive) and -2 (inactive) in experiment [12]. The z-score in experiment [13] is -0.0104 (inactive) and 0.0255 (inactive); in experiment [15], -0.907 (inactive) and -0.576 (inactive); in [16] it was 0.204 (inactive) and -0.16 (inactive); in experiment [17], -1.12 (inactive) and -1.17 (inactive); in experiment [18] it was -1.07 (inactive) and -1.34 (inactive); in experiment [19], -0.261 and -0.35. Also, the composite z-score was -2.39 (inactive) and -2.01 (inactive) in experiment [14]; -0.0095 and -0.065 in experiment [20].
Take `COC(=O)C1=C(C)N(Cc2ccccc2)[C@]23O[C@](C(=O)OC)(C(=O)N2[C@@H]1c1ccccc1)[C@@H](C(=O)OC)[C@H]3C(=O)OC`: the z-score in experiment [1] was 1.59 and 1.67; in experiment [2], -0.0502 and -0.386; in experiment [3], 0.209 and 1.32; in experiment [4] it was 0.185 and 0.568; in experiment [5] it was 0.248 and 0.636; in experiment [6], 0.345 and 0.106. Moreover, the z-score in [7] is 0.225 (inactive) and 1.49 (inactive); in [8] it was -0.866 and 0.532; in [9], -0.142 and -0.237; in experiment [10], 0.415 (inactive) and -0.804 (inactive); in [11] it was 0.348 and -0.761; in experiment [12], 0.583 (inactive) and -0.704 (inactive). For the same compound, the z-score in experiment [13] was 0.409 (inactive) and -0.59 (inactive); in experiment [15], 0.177 (inactive) and 0.241 (inactive); in experiment [16], 1.62 (inactive) and 0.72 (inactive); in [17], 0.148 (inactive) and 0.72 (inactive); in experiment [18] it was 0.165 (inactive) and 0.532 (inactive); in experiment [19], 0.537 and -0.332. In addition, the composite z-score in experiment [14] is 0.466 (inactive) and -0.412 (inactive); in experiment [20], -0.17 and -0.219.
With `CC(C)=CCCC(C)=CCON=C1C[C@@H](O)[C@@H](O)[C@@H]2[C@@H]3C(=O)N([C@@H](C)c4ccccc4)C(=O)[C@@H]3CC[C@H]12`, the z-score in experiment [1] is 0.0319; in experiment [2], 0.2; in [3], 0.446; in [4], -2.88; in experiment [5], -0.0017; in experiment [6] it was 0.374. For the same compound, the z-score in experiment [7] is 1.08 (inactive); in [8], 0.0351; in [9], -1.78; in experiment [10], -1.38 (inactive); in [11], -1.03; in experiment [12] it was -3.41 (inactive). Moreover, the z-score in [13] was -0.339 (inactive); in [15], 0.365 (inactive); in [16], -2.18 (inactive); in experiment [17], -1 (inactive); in [18], -0.666 (inactive); in [19], -0.637. Moreover, the composite z-score was -1.48 (inactive) in experiment [14] and 0.104 in experiment [20].
Regarding `C=CCN(C(=O)C(c1cccs1)N(C(=O)/C=C\C(=O)O)c1c(Cl)cccc1CO)C(C)(C)C` (stereo not given), the z-score was 0.422 and -0.237 in [1]; 0.0699 and -0.221 in experiment [2]; -0.0685 and 0.369 in [3]; 0.221 and 0.0812 in [4]; -0.511 and -0.202 in [5]; -0.99 and -0.519 in experiment [6]. In addition, the z-score in experiment [7] was 0.563 (inactive) and 0.497 (inactive); in experiment [8], -0.639 and -0.0626; in experiment [9], 0.923 and 0.231; in [10], -0.493 (inactive) and -0.643 (inactive); in experiment [11], -0.842 and -0.839; in experiment [12] it was 0.0318 (inactive) and -0.393 (inactive). The z-score in experiment [13] was -0.525 (inactive) and -0.895 (inactive); in experiment [15], -0.304 (inactive) and -0.677 (inactive); in experiment [16], -0.107 (inactive) and -0.495 (inactive); in [17] it was -0.514 (inactive) and -0.291 (inactive); in [18] it was -0.372 (inactive) and -0.102 (inactive); in experiment [19], -0.554 and -1.29. Besides, the composite z-score is -1.77 (inactive) and -0.93 (inactive) in [14]; -0.191 and 0.1 in experiment [20].
With `CCCNC(=O)OC[C@H]1O[C@H](CCON=C(C)CCN2CCc3nc(-c4ccccc4)c(-c4ccccc4)cc3C2)C=C[C@@H]1Oc1ccc(OC)cc1`, the z-score in experiment [1] is 1.18; in [2] it was 0.723; in [3], 0.27; in [4], -0.893; in experiment [5] it was -0.794; in experiment [6], 4.79. In addition, the z-score in [7] was -1.65 (inactive); in [8] it was 0.179; in experiment [9] it was 0.483; in experiment [10], 0.444 (inactive); in [11], 0.0965; in [12], -0.238 (inactive). Further, the z-score was -0.53 (inactive) in experiment [13]; 0.347 (inactive) in experiment [15]; 1.13 (inactive) in experiment [16]; 0.324 (inactive) in experiment [17]; -1.58 (inactive) in experiment [18]; 0.0105 in experiment [19]. Besides, the composite z-score in experiment [14] was 0.672 (inactive); in experiment [20], -0.193.
In the case of `C=C[C@H](OC)[C@@H](O)c1ccc(OCCO)cc1`, the z-score was -0.057 and 1.18 in experiment [1]; -0.367 and 0.0113 in experiment [2]; -0.485 and 0.98 in experiment [3]; -0.457 and 1.61 in experiment [4]; -0.179 and 0.542 in [5]; -0.899 and 1.11 in experiment [6]. Also, the z-score was -0.433 (inactive) and -0.178 (inactive) in experiment [7]; -0.0855 and -0.21 in experiment [8]; 0.412 and 1.06 in [9]; -0.555 (inactive) and -0.0644 (inactive) in experiment [10]; -0.843 and 0.501 in [11]; -0.43 (inactive) and -1.55 (inactive) in experiment [12]. Moreover, the z-score in experiment [13] was -0.887 (inactive) and 0.51 (inactive); in experiment [15], 0.0123 (inactive) and 1.37 (inactive); in experiment [16], 0.952 (inactive) and -0.0987 (inactive); in experiment [17] it was -0.258 (inactive) and 1.78 (inactive); in experiment [18], -0.366 (inactive) and 1.8 (inactive); in experiment [19], -1.28 and 1.05. For the same compound, the composite z-score in [14] was -0.0113 (inactive) and -0.134 (inactive); in experiment [20], -0.206 and -0.352.
